Reference: PubChem BioAssay (NCATS)
Inconclusive results are not listed. Activity calls are given as the source filed them. The call rests on the fitted dose curve; in most records, active means well fitted inhibition curve with a large enough effect; inconclusive means small, poorly fitted or top-dose-only effect; inactive means flat fitted curve, though single readings scatter.

Assays:
Assay in all cases: qHTS profiling for inhibitors of Plasmodium falciparum proliferation (AID 504749); further: nearly all actives have a fitted effect of over 60% in size
Conditions in all cases: P. falciparum in erythrocytes, SYBR Green DNA, 72 h; series mostly up to 28.7 µM
ATS189 = system: ATS189
Outline: (§1)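 P. falciparum-infected erythrocytes (0.3% parasitemia, 2.5% hematocrit final) were exposed to compounds for 72 h at 37 C in 5% CO2, then lysed with SYBR Green buffer overnight at room temperature; parasite DNA fluorescence was normalized to artemisinin and DMSO controls.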

ATS95 = system: ATS95
Outline: as §1

C2A = system: C2A
Outline: as §1

CP185 = system: CP185
Outline: as §1

CP191 = system: CP191
Outline: as §1

CP192 = system: CP192
Outline: as §1

CP194 = system: CP194
Outline: as §1

CP201 = system: CP201
Outline: as §1

CP203 = system: CP203
Outline: as §1

CP211 = system: CP211
Outline: as §1

CP215 = system: CP215
Outline: as §1

CP217 = system: CP217
Outline: as §1

CP237 = system: CP237
Outline: as §1

CP238 = system: CP238
Outline: as §1

CP247 = system: CP247
Outline: as §1

CP250 = system: CP250
Outline: as §1

CP252 = system: CP252
Outline: as §1

CP256 = system: CP256
Outline: as §1

CP260 = system: CP260
Outline: as §1

CP262 = system: CP262
Outline: as §1

Measured: Potency

CC(=O)Nc1ncc([N+](=O)[O-])s1
inactive: all assays above

CCC(CC)(CC(=O)Nc1cccc(/C=C/c2nc(C3CCC3)cs2)c1)C(=O)O
inactive: all assays above

CCCCCCCCCCCCSCCOCCO
inactive: all assays above

CCCN(CCC)S(=O)(=O)c1ccc(C(=O)O)cc1
inactive: all assays above

NS(=O)(=O)c1ccc(Cl)c(S(N)(=O)=O)c1
inactive: all assays above

C#C[C@]1(O)CC[C@H]2[C@@H]3CCC4=Cc5oncc5C[C@]4(C)[C@H]3CC[C@@]21C
inactive: all assays above

COc1cc(NS(=O)(=O)c2ccc(N)cc2)ncn1
inactive: all assays above

Cc1c(-c2ccccc2)oc2c(C(=O)OCCN3CCCCC3)cccc2c1=O
inactive: all assays above

Nc1nc(-c2ccccc2)c(Br)c(=O)[nH]1
inactive: all assays above

O=C(O)Cc1csc(-c2ccc(Cl)cc2)n1
inactive: all assays above

Cc1cc(C)cc(OCC2CNC(=O)O2)c1 (stereo not given)
inactive: all assays above

Cc1cc(-c2ccccc2)nnc1NCCN1CCOCC1
inactive: all assays above

COc1cc(C(=S)N2CCOCC2)ccc1O
inactive: all assays above
